Measured values taken from PubChem BioAssay (Tox21).
Where “and” joins values, the source holds several entries; their conditions need not be identical. Equal entries are not always repeated. Inconclusive results are not listed. A structure can be active in one record and inactive in another. Calls of active or inactive are those of the source. Unless noted, calls follow the shape of the dose curve; as a rule, active = well fitted curve in the direction sought with a large enough effect in the repeat runs; inconclusive = weak or mixed curves; inactive = no such curve, though single readings can be large; an effect the other way counts as inactive or inconclusive.

Key:
[1] = qHTS assay to identify small molecule agonists of H2AX (AID 1224845; active = well fitted activation curve with a large enough effect in the signal ratio in the repeat runs, not every such curve was filed as active; the % refers to the signal ratio)
In short: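 Wild-type CHO-K1 cells, plated overnight, exposed 3hr at 37C to 15 concentrations (0.76% DMSO final). Lysed, then HTRF anti-pH2AX (S139) cryptate and anti-H2AX-d2 antibodies, 24 hr room temperature; 665/620 nm emission read.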

[2] = qHTS assay to identify small molecule agonists of the hypoxia (HIF-1) signaling pathway (AID 1224846; active = well fitted activation curve with a large enough effect in the signal ratio in the repeat runs, not every such curve was filed as active; the % refers to the signal ratio)
In short: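 Steps: seed ME-180 HRE-bla cells (2,000/well, 0.5% dialyzed FBS); incubate 5 hrs at 37C; pin-transfer compounds or DMSO; incubate 17 hrs; add LiveBLAzer B/G substrate CCF4-AM; measure reporter activation by FRET.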

[3] = qHTS assay to identify small molecule agonists of H2AX - cell viability counter screen (AID 1224847; calls by dose curve; also: top concentration of the series differs between compounds; nearly all actives have a fitted effect of over 30% in size)
In short: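 Viability of CHO-K1 (wild type) cells after 3 hr compound exposure was measured by CellTiter-Glo luminescence.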

[4] = qHTS RealTime-Glo MT Cell Viability Assay in HepG2 cells - 24 hour (AID 1224867); also: nearly all actives have a fitted effect of over 50% in size
In short: (§1)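 Viability was tracked continuously by NanoLuc luminescence from prosubstrate reduced by living HepG2 cells, at successive time points over 40 h of compound exposure. Cells with reagent were preincubated 5 h at 37 °C before compound addition.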

[5] = qHTS RealTime-Glo MT Cell Viability Assay in HEK293 cells - 32 hour (AID 1224868); also: nearly all actives have a fitted effect of over 50% in size; also: potency is read from the fitted curve at half-maximal effect
In short: (§2)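 Viability tracked continuously by luminescence as live cells reduce a prosubstrate for NanoLuc; HEK293 cells preincubated 5 h, compound-treated at 37 C, and read at 0, 8, 16, 24, 32 and 40 h.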

[6] = A CellTox Green Cytotoxicity Assay to monitor cytotoxicity in HEK293 cells - 0 hour (AID 1224869); also: nearly all actives have a fitted effect of over 50% in size
In short: (§3)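 Cytotoxicity was tracked continuously in HEK293 cells by a DNA-binding dye excluded from viable cells. Compounds were transferred in DMSO 5 h after seeding; fluorescence was recorded at intervals up to 40 h.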

[7] = qHTS RealTime-Glo MT Cell Viability Assay in HepG2 cells - 40 hour (AID 1224870); also: nearly all actives have a fitted effect of over 50% in size
In short: (§4)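 HepG2 cells (600/well) mixed with RealTime-Glo MT reagent, settled 5 h at 37 C/5% CO2 before compound addition. Nonlytic NanoLuc luminescence from viable-cell prosubstrate reduction read repeatedly during 40 h treatment at 37 C.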

[8] = A CellTox Green Cytotoxicity Assay to monitor cytotoxicity in HEK293 cells - 40 hour (AID 1224871); also: nearly all actives have a fitted effect of over 45% in size
In short: as §3

[9] = qHTS RealTime-Glo MT Cell Viability Assay in HEK293 cells - 16 hour (AID 1224872); also: nearly all actives have a fitted effect of over 50% in size; also: potency is read from the fitted curve at half-maximal effect
In short: as §2

[10] = qHTS RealTime-Glo MT Cell Viability Assay in HepG2 cells - 8 hour (AID 1224873); also: nearly all actives have a fitted effect of over 55% in size
In short: as §4

[11] = qHTS RealTime-Glo MT Cell Viability Assay in HEK293 cells - 40 hour (AID 1224874); settings: RealTime-Glo luminescence; max response: stronger effect = lower value; also: nearly all actives have a fitted effect of over 50% in size; also: potency is read from the fitted curve at half-maximal effect
In short: (§5)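 Nonlytic bioluminescent viability monitoring. HEK293 at 600 cells/well with reagent; 5 h settle; compound transfer by pintool; plates held at 37 C and read at set time points.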

[12] = A CellTox Green Cytotoxicity Assay to monitor cytotoxicity in HEK293 cells - 24 hour (AID 1224875); also: nearly all actives have a fitted effect of over 45% in size
In short: as §3

[13] = A CellTox Green Cytotoxicity Assay to monitor cytotoxicity in HepG2 cells - 16 hour (AID 1224876); also: nearly all actives have a fitted effect of over 45% in size
In short: (§6)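 Real-time, homogeneous cytotoxicity readout: dead-cell DNA staining by CellTox Green in HepG2 monolayers, fluorescence measured at timed intervals up to 40 h of continuous compound exposure.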

[14] = qHTS RealTime-Glo MT Cell Viability Assay in HepG2 cells - 32 hour (AID 1224877); also: nearly all actives have a fitted effect of over 55% in size
In short: as §1

[15] = A CellTox Green Cytotoxicity Assay to monitor cytotoxicity in HepG2 cells - 24 hour (AID 1224878); also: nearly all actives have a fitted effect of over 45% in size
In short: as §6

[16] = A CellTox Green Cytotoxicity Assay to monitor cytotoxicity in HepG2 cells - 40 hour (AID 1224879); also: nearly all actives have a fitted effect of over 40% in size
In short: as §6

[17] = qHTS RealTime-Glo MT Cell Viability Assay in HEK293 cells - 0 hour (AID 1224880)
In short: as §5

[18] = A CellTox Green Cytotoxicity Assay to monitor cytotoxicity in HEK293 cells - 32 hour (AID 1224881); also: nearly all actives have a fitted effect of over 40% in size
In short: as §3

[19] = qHTS assay to identify small molecule antagonists of the estrogen related receptor (ERR) signaling pathway from Tox21 library (AID 1224848); also: nearly all actives have a fitted effect of over 50% in size
In short: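 Luminescent reporter read-out (ONE-Glo) from NTP's ERR cell line after 18 h treatment at 37 C with DMSO-dissolved Tox21 compounds; cells pre-plated 6 h beforehand at 2,000 per well.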

[20] = qHTS assay to identify small molecule agonists of the estrogen related receptor (ERR) signaling pathway from Tox21 library (AID 1224849; calls by dose curve; also: nearly all actives have a fitted effect of over 15% in size); settings: ERR reporter cell line, ONE-Glo luciferase, 18 h; at 92.4 µM (top of the series)
In short: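 Agonist signal is luciferase luminescence from an ERR reporter cell line treated 18 h at 37 C with DMSO-dissolved compounds, read 30 min after ONE-Glo addition at room temperature.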
% is scaled to controls: 0 for no effect and ±100 for the full control effect.

C=C(C)C#N
inactive and 5.49 µM (active): Potency [5]
inactive and 21.9 µM (active): Potency [9]
inactive: Potency [1] | outcome [2] | Potency [3] | Potency [4] | Potency [6] | Potency [7] | Potency [8] | Potency [10] | max response [11] 3.27% | Potency [12] | Potency [13] | Potency [14] | Potency [15] | Potency [16] | Potency [17] | Potency [18]
active: Potency [11] 5.49 µM

CC(C)COC(=O)c1ccccc1C(=O)OCC(C)C
inactive: Potency [1] | outcome [2] | Potency [3] | Potency [4] | Potency [5] | Potency [6] | Potency [7] | Potency [8] | Potency [9] | Potency [10] | max response [11] 8.51% and 5.74% | Potency [12] | Potency [13] | Potency [14] | Potency [15] | Potency [16] | Potency [17] | Potency [18]

COc1ccc(CO)cc1
inactive: Potency [1] | outcome [2] | Potency [3] | Potency [4] | Potency [5] | Potency [6] | Potency [7] | Potency [8] | Potency [9] | Potency [10] | max response [11] 11.4% and -15.8% | Potency [12] | Potency [13] | Potency [14] | Potency [15] | Potency [16] | Potency [17] | Potency [18]

CN(C)c1nc(=O)n(C2CCCCC2)c(=O)n1C
inactive: Potency [1] | outcome [2] | Potency [3] | Potency [4] | Potency [5] | Potency [6] | Potency [7] | Potency [8] | Potency [9] | Potency [10] | max response [11] 6.15% and 0.589% | Potency [12] | Potency [13] | Potency [14] | Potency [15] | Potency [16] | Potency [17]

CC(C)(C#N)N=NC(C)(C)C#N
inactive: Potency [1] | outcome [2] | Potency [3] | Potency [4] | Potency [5] | Potency [6] | Potency [7] | Potency [8] | Potency [9] | Potency [10] | max response [11] 5.82% and -2% | Potency [12] | Potency [13] | Potency [14] | Potency [15] | Potency [16] | Potency [17] | Potency [18]

CN(C)c1ccccc1
inactive: Potency [1] | outcome [2] | Potency [3] | Potency [19] | activity change, positive = activation [20] -1.62% and 6.09% | Potency [4] | Potency [5] | Potency [6] | Potency [7] | Potency [8] | Potency [9] | Potency [10] | max response [11] 0.0564% and 11.3% | Potency [12] | Potency [13] | Potency [14] | Potency [15] | Potency [16] | Potency [17] | Potency [18]
